# Screening results as filed in PubChem BioAssay.
# Pf growth 96h = P. falciparum growth inhibition at 96 hour, primary screen for plastid delayed-death inhibitors; P. falciparum luciferase reporter growth, 96 h; Potency, µM (doses to about 28.7 µM), most hits filed as inhibitors; 320,000 tested, 6.9% active
#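 P. falciparum expressing integrated firefly luciferase grown in erythrocytes (2% hematocrit, 0.05% parasitemia final) with compounds for 96 hours at 37 C, 5% CO2. Growth inhibition read as loss of luminescence after adding luciferase detection reagent.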
# HCMV inh = blocks human cytomegalovirus replication; activity change, negative = inhibition, % at 57.5 µM; HFF cells, HCMV-luciferase reporter, 72 h; hits give low values; 410,000 tested, 4.5% active; in the data active = activity change below about -60%; inconclusive = no clear call, values can overlap the other calls; inactive = above about -39%
#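 After 16 h attachment at 37C, HFF cells received test compound and HCMV-luciferase (1 PFU/cell); reporter luminescence read 72 h later, data normalized against buffer-only and known inhibitor Salinomycin.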
# Pf growth 48h = P. falciparum growth inhibition at 48 hours (one generation) | P. falciparum luciferase growth in erythrocytes, 48 h | Potency, µM (series often up to 28.7 µM), most hits filed as inhibitors | 310,000 tested, 5.9% active
#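 Luciferase-expressing P. falciparum in infected erythrocytes (2% hematocrit, 0.1% parasitemia final) in RPMI 1640/0.5% Albumax were exposed to compound for 48 hours at 37 C, 5% CO2; growth read as luminescence.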
# HCV inhibitor = HCV inhibition. Huh7.5.1 HCVcc-Cre infection, luciferase reporter, 44 h. Potency, µM (titrated, usually from 41.8 µM), usual class: inhibitors. 340,000 tested, 3.4% active. AID 651820
#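 Cells seeded at 1,000/well and cultured 4 h, then compounds added followed by HCVcc-Cre virus (~0.5 moi). After 44 h further culture, luciferase substrate was added, plates held 15 min at room temperature, and luminescence read for 15 sec.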
# Numbers stand for hits; - = inactive; ? = inconclusive; . = not tested or not shown. In the library only some 13% were active in any assay of this set; here they are far more common. Unless noted, calls come from the whole dose curve; as a rule, active = well fitted inhibition curve with a large enough effect; inconclusive = small, poorly fitted or top-dose-only effect, or another doubt; inactive = no such curve, though single readings can be large or run the other way.
SMILES,Pf growth 96h,HCMV inh,Pf growth 48h,HCV inhibitor
c1ccc2c(-c3c[nH]c4ccccc34)c3ccccc3nc2c1,3.7µM,-91,?,?
CN(C(=O)c1cccc(NC(=O)C2CCN(C(=O)OC(C)(C)C)CC2)c1)C1CCCCC1,.,-,.,10µM
COc1cc2c(cc1OC)C1O[C@](CCCCN3C(=O)c4ccccc4C3=O)(C2)OC2=C1C(=O)CCC2,1.51µM,.,1.51µM,.
CCC1Oc2ccc(C)cc2N(CC(=O)N(Cc2ccc(C)o2)C2CC(C)(C)NC(C)(C)C2)C1=O (stereo unspecified),?,-,?,?
Cc1ccc(CNC(=O)CN2CCN(Cc3ccc(F)cc3)C2=O)cc1,.,-,.,.
CCOC(=O)c1ccc(NC(=O)c2ccc(NS(C)(=O)=O)cc2)cc1,-,?,?,11µM
COc1cccc(-c2c(-c3cc(OC)cc(OC)c3)n(C)c3ccc(-c4ccc5[nH]ccc5c4)cc23)c1,?,-,5.9µM,?
CC(=O)Nc1cc2c(cc1[N+](=O)[O-])-c1ccccc1C2=NO,.,-,.,-
CCOc1ccc(C(=O)NCc2nc3cccnc3n2Cc2ccc(F)cc2)cc1OCC,.,-,.,.
Cc1ccc(NC(=O)CSc2nc3ccc(NC(=O)c4cccs4)cc3s2)c(C)c1,.,-,.,.
CCOc1ccc(CNC(=O)c2ccc(NC(=O)N3CCCCc4ccccc43)cc2)cc1OC,.,-,.,.
CCCC1/C(=N/O)CC(c2ccccc2)NC1c1ccccc1 (stereo unspecified),-,-101.2,11.7µM,-
N#Cc1c(N)n(CCNC(=O)c2ccccc2)c2nc3ccccc3nc12,?,-66,?,-
CCOc1ccccc1/C=C/c1onc(C)c1S(=O)(=O)N1CCC(C(=O)NC)CC1,-,-,?,-
Cc1ccc(CN2CCC(n3nccc3NC(=O)c3ccccc3C)CC2)o1,2.1µM,?,-,-
CC(C)COC(=O)c1ccccc1C(=O)OCC(C)C,-,-,-,-
CCCOc1ccc(C(=O)NNC(=S)NC(C)=O)cc1,0.33µM,-94,?,?
CCOc1ccccc1OCC(=O)Nc1cc(S(=O)(=O)N2CCCCC2)ccc1N1CCN(CC)CC1,3.29µM,-,10.4µM,?
Cc1nc2c(-c3ccccc3)c(C)nn2c(C)c1CCC(=O)N1CCN(c2ccccc2)CC1,.,-,.,.
COc1ccccc1CNC(=O)CCCCn1c(=O)c2ccccc2n(Cc2c(C)cc(C)cc2C)c1=O,.,-,.,.
CCCCCCCCCCCCCCCC[n+]1ccccc1,1.5µM,-98,3.8µM,3.2µM
CO[C@H]1C[C@@H]2CC[C@@H](C)[C@@](O)(O2)C(=O)C(=O)N2CCCC[C@H]2C(=O)O[C@H]([C@H](C)C[C@@H]2CC[C@@H](O)[C@H](OC)C2)CC(=O)[C@H](C)/C=C(\C)[C@@H](O)[C@@H](OC)C(=O)[C@H](C)C[C@H](C)/C=C/C=C/C=C/1C,1.5µM,.,1.5µM,.
Cc1ccc(OCC(=O)N(C)CC(=O)Nc2ccc(F)cc2)c([N+](=O)[O-])n1,-,-,-,-
CC(O)CSc1nc2c(c(=O)[nH]c(=O)n2C)n1CC(O)COc1ccccc1 (stereo unspecified),-,-94,-,-
CCN(Cc1ccccc1)C(=O)c1cc(-c2ccccc2)n[nH]1,.,-,.,.
SMILES,Pf growth 96h,HCMV inh,Pf growth 48h,HCV inhibitor
CCOC(=O)[C@]12Cc3c(cc(OC)c(OC)c3OC)[C@H]1N(Cc1ccccc1)C(=O)c1cc(OC)ccc12,.,-107,.,.
C=CCn1c(SCC(=O)c2cc(C)n(CC3CCCO3)c2C)nnc1-c1ccccc1 (stereo unspecified),9.28µM,-,?,-
COc1cccc(C2C(C(=O)/C=C/c3ccco3)=C(O)C(=O)N2CCN2CCOCC2)c1 (stereo unspecified),-,-,-,-
Cc1cc(C)c(NC(=O)CN2c3ccccc3S(=O)(=O)c3ccccc32)c(C)c1,.,-,.,.
Cc1ccc(C)c(CN2C(=O)c3ccccc3S(=O)c3ccc(C(=O)NCc4ccco4)cc32)c1 (stereo unspecified),.,-,.,.
Cc1ccccc1OCCNc1cc(N2CCCCC2)ccc1[N+](=O)[O-],?,-,?,14µM
Cc1ccccc1NC(=O)C(Cl)=C(Cl)Cl,-,-77.9,-,?
COc1ccc(CN2CCN(C(=O)Cn3ncn4cccc4c3=O)CC2)c(OC)c1OC,?,-64,-,?
CCCN1CC(=O)N2C(c3ccccc3)c3[nH]c4ccccc4c3C[C@H]2C1=O (stereo partly specified),?,-,2.3µM,-
CCOC(=O)c1c(NC(=O)CSc2nc3cccnc3n2C)sc(C(C)=O)c1C,.,.,-,?
CCC1NC(C(=O)O)Cc2c1[nH]c1ccccc21 (stereo unspecified),-,-,-,-
COc1cc(NC(=O)[C@H]2CCCN2S(=O)(=O)c2cccc3cccnc23)cc(OC)c1OC,?,-,?,-
CCOC(=O)CSc1nnc(-c2ccc(S(=O)(=O)N3CCOCC3)cc2)n1-c1ccccc1,.,-,7.4µM,-
Cc1ccc(OCCNC(=O)c2cc(C3CC3)nc3c2cnn3C(C)C)cc1,?,-,?,13µM
CC(Nc1ccc(-c2nc(-c3ccncc3)no2)cc1[N+](=O)[O-])c1ccccc1 (stereo unspecified),.,-,.,.
C/C(=N\Nc1cccc(Cl)c1)C1(C)N(O)C(C)(C)C(c2ccco2)=[N+]1[O-] (stereo unspecified),?,-,7.38µM,-
COc1ccc(S(=O)(=O)n2nc(C)c(S(=O)(=O)N3CCC(C)CC3)c2C)cc1C,.,-,.,.
CNC(=O)CSc1nnc(NC(=O)Nc2ccccc2)s1,.,-,.,.
Cc1cccc(C(=O)N2CCCC(CCC(=O)N3CCN(c4ccccn4)CC3)C2)c1C (stereo unspecified),-,-86.1,?,?
Cc1ccccc1NNC(=O)C(=O)NNc1ccccc1C,-,-,-,-
Cc1ccc(-c2noc(CSc3nnc(CCc4ccccc4)n3-c3ccccc3)n2)cc1,.,-,?,?
COc1ccc(C(=O)Nc2ccccc2N2CCN(C(=O)c3ccccc3)CC2)cc1Br,?,-,2.1µM,10µM
Cc1ccc(-c2nc(C)c(CCNC(=O)C(=O)Nc3ccc(C)c(Cl)c3)s2)cc1,.,-,.,.
O=C(CN1CCN(c2ccccn2)CC1)Nc1cc(C(F)(F)F)ccc1Cl,.,-,9.28µM,?
CC(C)(C)c1ccc(-c2nc3cc(NC(=O)c4cccc(Br)c4)ccc3o2)cc1,.,-,.,.
SMILES,Pf growth 96h,HCMV inh,Pf growth 48h,HCV inhibitor
Cc1ccccc1-c1nn2c(=O)cc(CN3CCN(C(=O)/C=C/c4ccccc4)CC3)nc2s1,.,-,.,.
Cc1cccc(C)c1NC(=O)Cn1c(=O)n(CCC(=O)NCc2ccccc2Cl)c(=O)c2sccc21,.,-,.,.
N=c1c2c(-c3ccccc3)c(-c3ccccc3)n(Cc3ccccc3)c2ncn1CCO,?,?,4.15µM,?
Cc1ccccc1NC(=O)/C(C#N)=C/c1ccc(Cl)cc1Cl,.,-,.,.
Oc1ccc(Br)cc1-c1nc2cnccn2c1NC1CCCC1,-,?,2.6µM,11µM
CCCOc1ccc(CCc2n[nH]c(=S)n2Cc2ccccc2)cc1,-,-,5.9µM,-
CCN(C(=O)c1cc2c(=O)n(CC)c3ccccc3c2s1)c1cccc(C(F)(F)F)c1,.,-,.,.
